Tau FP inhib – qHTS for Inhibitors of Tau Fibril Formation, Fluorescence Polarization. AID 1468, 2008. 280,000 compounds, 0.39% hits. Potency, µM (titrated, usually from 57.7 µM), actives largely listed as inhibitors. K18 P301L tau heparin fibrillization, Alexa594 FP, 6 h. Microtubule-associated protein tau (Homo sapiens), P10636; further: nearly all actives have a fitted effect of over 55% in size
Target sequence (P10636 561-689 P618L limits assumed): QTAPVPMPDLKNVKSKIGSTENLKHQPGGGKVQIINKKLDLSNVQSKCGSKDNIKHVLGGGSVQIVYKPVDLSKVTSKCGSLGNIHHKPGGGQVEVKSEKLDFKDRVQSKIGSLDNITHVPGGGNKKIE
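Steps: dispense K18 P301L tau (15 uM plus 0.24 uM Alexa 594 tracer, final) in pH 7 sodium acetate; add compound; add heparin (20 uM final); incubate 6 hr, 37 C; add ThT (30 uM final); after 1 hr ambient, read FP.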
RGS12 GoLoco inh – qHTS Assay for Inhibitors of RGS12 GoLoco Motif Activity (Red Fluorophore) | Gai1:RGS12 GoLoco peptide FP, rhodamine, 10 min | Potency, µM (doses to about 61.6 µM), most hits filed as inhibitors | 230,000 compounds, 0.44% hits | AID 880, 2007; active means well fitted inhibition curve with a large enough effect, not every such curve was filed as active; inactive means no such curve, though single readings can be large or run the other way; further: nearly all actives have a fitted effect of over 30% in size
Target sequence (P63096 whole entry, looked up): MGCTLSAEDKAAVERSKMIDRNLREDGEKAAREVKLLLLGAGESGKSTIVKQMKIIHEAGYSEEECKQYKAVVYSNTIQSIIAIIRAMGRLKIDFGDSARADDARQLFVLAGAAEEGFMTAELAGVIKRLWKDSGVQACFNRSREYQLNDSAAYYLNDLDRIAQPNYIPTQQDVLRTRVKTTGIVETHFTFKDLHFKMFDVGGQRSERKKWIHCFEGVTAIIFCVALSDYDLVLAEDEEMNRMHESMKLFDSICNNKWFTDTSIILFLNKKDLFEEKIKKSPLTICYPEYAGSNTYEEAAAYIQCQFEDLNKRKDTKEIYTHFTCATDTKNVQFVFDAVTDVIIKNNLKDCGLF
TRb-SRC2 inh – qHTS for Inhibitors of the Interaction of Thyroid Hormone Receptor and Steroid Receptor Coregulator 2; Potency, µM (doses to about 106 µM), usual class: inhibitors; TRbeta-SRC2 peptide binding, fluorescence polarization; receptor liganded with 1 µM T3; 280,000 compounds, 0.065% hits; Thyroid hormone receptor beta (Homo sapiens), P10828; further: nearly all actives have a fitted effect of over 50% in size
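Decrease in fluorescence polarization of 20 nM Texas Red SRC2 coactivator peptide flagged inhibition of its binding to 0.6 uM TRb LBD; 1 uM T3 included, incubation 5 hr, ex 555/em 632 nm.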
Tau ThT inhib – qHTS for Inhibitors of Tau Fibril Formation, Thioflavin T Binding | recombinant tau K18 P301L, heparin-induced fibrillization, ThT fluorescence | AID 1460, 2008 | Microtubule-associated protein tau (Homo sapiens), P10636 | Potency, µM (series often up to 57.4 µM), actives largely listed as inhibitors | 270,000 compounds, 2.1% hits; further: nearly all actives have a fitted effect of over 55% in size
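In this qHTS, human K18 P301L tau is incubated with compound and heparin for 6 hr at 37 C, and Thioflavin T fluorescence then reports fibril load.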
Tau fluor cs – Counterscreen qHTS for Inhibitors of Tau Fibril Formation, Fluorescence Polarization; tau K18 P301L (four-repeat tau fragment) Alexa594 fluorescence, heparin fibrillization; 280,000 compounds, 0.93% hits; Potency, µM (top dose mostly 57.7 µM); further: nearly all actives have a fitted effect of over 55% in size
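Human K18 P301L tau (15 uM unlabeled plus 0.24 uM Alexa 594-labeled, final) in 100 mM sodium acetate pH 7 was mixed with compound and 20 uM heparin and incubated 6 hr at 37 C.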
TR SRC2 fluor cs – Total Fluorescence Counterscreen for Inhibitors of the Interaction of Thyroid Hormone Receptor and Steroid Receptor Coregulator 2. 280,000 compounds, 0.29% hits. TRb/SRC2 Texas Red total fluorescence interference. Potency, µM (highest dose often 106 µM). AID 1479, 2009; active means well fitted curve in either direction with a large enough effect; inconclusive means small, poorly fitted or top-dose-only effect
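Human TRb ligand-binding domain at 0.6 uM with 20 nM Texas Red SRC2 peptide in Tris buffer containing 1 uM T3 and 5% DMSO, incubated with compound 5 h at ambient temperature. Total fluorescence (555/632 nm) calculated as parallel + 2 × perpendicular.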
Hits are given with their value; n = inactive; u = inconclusive; x = not tested or not shown; [ ] = dose if it differs, or a comment. An excerpt weighted towards active compounds, which were near 3.2% of everything screened. Unless noted, the call rests on the fitted dose curve; in most records, active means well fitted curve in the direction sought with a large enough effect; inconclusive means small, poorly fitted or top-dose-only effect, or another doubt; inactive means no such curve, though single readings can be large; an effect the other way counts as inactive or inconclusive.

SMILES | Tau FP inhib | RGS12 GoLoco inh | TRb-SRC2 inh | Tau ThT inhib | Tau fluor cs | TR SRC2 fluor cs
CCN(CC)S(=O)(=O)c1ccc2c(c1)N(CC(=O)Nc1ccccc1F)C(=O)C1CCCN21 (stereo not drawn) | n | x | n | n | n | n
O=C1c2ccccc2C(=O)N1CC(O)COCc1ccccc1 (stereo not drawn) | n | n | n | n | n | n
Cc1[nH]n2c(=O)cc(-c3ccc(Cl)cc3)nc2c1-c1ccccc1 | n | x | n | 14.1µM | u | n
CCC1CCCCN1S(=O)(=O)c1cc(C(=O)Nc2ccc(C)c(F)c2)ccc1F (stereo not drawn) | u | x | n | n | u | n
Cc1ccccc1C(=O)Nc1cccc(N)c1 | n | n | n | n | n | n
O=C1/C(=C/c2ccccn2)COc2ccccc21 | n | n | n | u | n | n
COc1ccc2c(c1)Cc1sc(NC(C)=O)nc1-2 | u | n | n | 32µM | u | n
O=c1c(C(c2ccc(Cl)cc2)c2c(O)nc3n(c2=O)CCCS3)c(O)nc2n1CCCS2 | u | n | n | 11µM | n | n
O=C(COc1ccccc1F)Nc1nnc(S(=O)(=O)N2CCCCCC2)s1 | n | x | n | 14µM | n | n
Cc1cccc(CNc2cc(-c3ccoc3)ncn2)c1 | u | n | n | 17.8µM | n | n
CCn1c(O)c(/C=N/N=C2CCCC2)c2ccc(C3=NNC(=O)CC3)cc21 | n | n | n | u | n | n
Clc1cccc(CN2CCC(Cc3ccccc3)CC2)c1 | n | x | n | 17.8µM | 12.6µM[quencher] | n
CC(CC(O)C1OC1(C)C)C1CCC2(C)C3=CCC4C(C)(C)C(=O)CCC4(C)C3CC[C@@]12C (stereo partly drawn) | n | n | n | u | n | n
Cc1ccc(NCC(=O)N/N=C/c2cc(O)ccc2[N+](=O)[O-])cc1 | n | n | n | 14.1µM | n | n
Oc1ccccc1-c1nc(NCC2CCCO2)c2ccccc2n1 (stereo not drawn) | u | n | n | u | u | n
CSc1nsc(/C=C/Nc2ccc(F)cc2F)c1C#N | n | n | n | 14µM | u | n
CC(Sc1nnc(Nc2ccccc2)s1)C(=O)NC1CCCc2ccccc21 (stereo not drawn) | n | n | n | n | n | n
O=C(/C=C/c1ccco1)Nc1sc2c(c1C(=O)O)CCC2 | n | n | n | u | n | n
Cc1c(Cl)sn(-c2ccc(Cl)cc2)c1=O | u | 14.1µM | n | 14.1µM | n | n
O=C(Nc1nnc(S(=O)(=O)N2CCCC2)s1)c1ccccc1Cl | n | x | n | 3.5µM | u | n
Cc1cc2c(cc1C)NC(CC(=O)Nc1cccc(Cl)c1)C(=O)N2 (stereo not drawn) | n | x | n | u | 25µM[quencher] | u
CC(/C=C1\SC(=S)N(CCCC(=O)Nc2ccc(C(=O)O)cc2)C1=O)=C\c1ccccc1 | n | n | n | 14.1µM | n | n
COC(=O)CC1C(C)(C)C(OC(C)=O)[C@@]2(O)C=C3C4CC(=O)OC(c5ccoc5)[C@]4(C)CCC3[C@@]1(C)C2=O (stereo partly drawn) | n | n | n | n | n | n
Cc1cc(C(=O)COC(=O)c2ccccc2Br)c(C)n1CC1CCCO1 (stereo not drawn) | n | n | n | n | n | n
CC1=CC(C)(C)Nc2ccc(OS(=O)(=O)c3ccc(C)cc3)cc21 | u | n | n | 8.91µM | 5.01µM[quencher] | n
SMILES | Tau FP inhib | RGS12 GoLoco inh | TRb-SRC2 inh | Tau ThT inhib | Tau fluor cs | TR SRC2 fluor cs
O=C(Nc1nc(-c2cccnc2)cs1)c1ccc([N+](=O)[O-])cc1 | n | n | n | u | u | n
CN1CCN(c2ncc3nc(-c4ccccc4)c(=O)n(-c4ccccc4)c3n2)CC1 | x | n | x | x | x | x
COc1cc(OC)c(NC(=O)CSCc2nc(-c3ccc(OC)c(OC)c3)no2)cc1Cl | n | x | n | n | n | n
O=C(c1cc(-c2ccco2)nn1-c1cccc(Cl)c1)N1CCCCC1 | u | n | n | 28µM | n | n
CC(=C\c1ccccc1)/C=C1/SC(=S)N(C(C(=O)O)C(C)C)C1=O (stereo not drawn) | n | n | n | 25.1µM | n | n
COc1ccc(Nc2ncc(C(=O)Nc3ccc(F)cc3F)c3ccccc23)cc1 | u | x | n | u | 11.2µM[quencher] | n
Cc1cc(=O)n2[nH]c(N)c(N=Nc3ccccc3)c2n1 | n | n | n | u | n | n
CSc1nnc(C)c(/C=C/Nc2ccc(F)cc2F)n1 | n | n | n | 25µM | n | n
CNC(=O)c1c(NC(=O)/C=C/c2ccccc2)sc2c1CCC2 | n | x | n | 14µM | u | n
CCCCC(CC)C1OCC(C[N+]2(C)CCOCC2)O1 (stereo not drawn) | n | 10µM | n | n | n | u
Cc1ccc(S(=O)(=O)N=C=O)cc1 | x | x | n | x | x | n
Cc1ccc(C(=O)c2sc(Nc3ccc(F)cc3)nc2N)c(C)c1 | n | x | n | n | 16µM[quencher] | n
Cc1cc(Nc2cccc(C(F)(F)F)c2)nc2ccc(NC(=O)Cc3ccc(Cl)cc3)cc12 | u | x | n | u | 7.9µM[quencher] | n
Cc1cccc(C)c1NC(=O)CCSc1nc(-c2ccc3c(c2)OCO3)cc(C(F)(F)F)n1 | n | x | n | n | n | n
O=C1CN(CC(=O)N2CCCCC2)c2ccccc2O1 | u | n | n | 28.2µM | u | n
c1cncc(CNc2cc(-c3ccoc3)ncn2)c1 | x | 12.6µM | x | x | x | x
CCNc1nc(NCC)nc(N/N=C/c2ccc(N(C)C)cc2)n1 | n | n | n | u | n | n
CCN(CC)c1nc2c3c(nc4c(c3c1C#N)CC(=O)N4c1ccc(Cl)cc1)NC(C)=N2 | u | x | n | 16µM | u | n
C/C(=C\C(C)CC(C)CC(C)C)C1CC(=O)OC1=O (stereo not drawn) | x | x | n | x | x | n

Source: PubChem BioAssay
